Results taken from ChEMBL document CHEMBL3988442, “University of Dundee, Small-Polar-MMV Screening Library” (2021).
For some of these results: Entries with a potency or affinity are not part of this list.

Legend:
Set-up in all cases: scale not given: direction of the effect not stated beside the values
[1] = target: Protein translocase subunit SecA (Escherichia coli (strain K12)) (UniProt P10408); test: Assay to Identify E. coli SecA ATPase Inhibitors; type: functional; conditions: 30 µM
[2] = target: T1, Ubiquitin-activating enzyme e1, putative (Leishmania donovani (strain BPK282A1)) (UniProt E9BSI1); test: Leishmania donovani Ubiquitin Activating Enzyme (LdE1); type: functional; conditions: 30 µM
T1 sequence (whole entry): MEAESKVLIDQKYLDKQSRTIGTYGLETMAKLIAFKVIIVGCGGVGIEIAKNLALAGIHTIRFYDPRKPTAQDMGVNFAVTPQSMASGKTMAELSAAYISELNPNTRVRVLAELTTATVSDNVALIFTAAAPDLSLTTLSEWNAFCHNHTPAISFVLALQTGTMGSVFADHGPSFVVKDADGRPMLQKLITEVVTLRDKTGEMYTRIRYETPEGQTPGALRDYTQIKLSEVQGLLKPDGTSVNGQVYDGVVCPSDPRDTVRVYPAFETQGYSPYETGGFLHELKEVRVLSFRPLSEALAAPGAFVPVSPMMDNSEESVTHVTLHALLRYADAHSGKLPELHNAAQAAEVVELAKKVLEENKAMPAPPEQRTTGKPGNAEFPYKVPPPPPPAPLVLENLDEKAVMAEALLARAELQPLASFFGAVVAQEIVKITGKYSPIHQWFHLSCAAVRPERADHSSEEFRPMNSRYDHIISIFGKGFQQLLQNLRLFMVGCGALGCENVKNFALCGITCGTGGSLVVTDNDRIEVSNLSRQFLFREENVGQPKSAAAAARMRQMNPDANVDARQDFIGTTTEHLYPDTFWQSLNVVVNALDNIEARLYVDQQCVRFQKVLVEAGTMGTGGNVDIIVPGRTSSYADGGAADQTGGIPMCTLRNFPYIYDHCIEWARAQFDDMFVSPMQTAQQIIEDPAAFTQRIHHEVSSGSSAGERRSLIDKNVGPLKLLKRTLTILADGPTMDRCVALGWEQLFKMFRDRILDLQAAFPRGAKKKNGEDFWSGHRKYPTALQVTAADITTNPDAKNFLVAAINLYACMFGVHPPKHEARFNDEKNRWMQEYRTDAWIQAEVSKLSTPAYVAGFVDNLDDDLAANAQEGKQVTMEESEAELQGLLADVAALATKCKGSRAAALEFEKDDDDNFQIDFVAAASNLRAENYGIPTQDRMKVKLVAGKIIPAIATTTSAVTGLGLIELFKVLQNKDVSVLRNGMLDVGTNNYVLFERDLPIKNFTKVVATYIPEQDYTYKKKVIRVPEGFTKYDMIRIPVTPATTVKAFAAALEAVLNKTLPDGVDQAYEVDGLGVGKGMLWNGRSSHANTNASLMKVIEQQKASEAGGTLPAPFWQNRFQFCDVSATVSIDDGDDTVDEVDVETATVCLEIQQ

[3] = target: AMP-activated protein kinase, AMPK (Homo sapiens) (UniProt P54646+O43741+P54619+Q9UGJ0+Q9Y478+Q13131+Q9UGI9); test: AMP-dependent Kinase enzyme assay. An in vitro enzyme assay that detects ADP turnover that is directly proportional to AMPK activity. This uses naive AMPK that is activated during the assay with MK-8722; type: functional; conditions: 30 µM
[4] = target: Sialic acid-binding Ig-like lectin 9 (Homo sapiens) (UniProt Q9Y336); test: Hs-Siglec9 ALPHAscreen SOP 20170721; conditions: 10 µM
Chain of Sialic acid-binding Ig-like lectin 9 (Homo sapiens) (Q9Y336 whole entry): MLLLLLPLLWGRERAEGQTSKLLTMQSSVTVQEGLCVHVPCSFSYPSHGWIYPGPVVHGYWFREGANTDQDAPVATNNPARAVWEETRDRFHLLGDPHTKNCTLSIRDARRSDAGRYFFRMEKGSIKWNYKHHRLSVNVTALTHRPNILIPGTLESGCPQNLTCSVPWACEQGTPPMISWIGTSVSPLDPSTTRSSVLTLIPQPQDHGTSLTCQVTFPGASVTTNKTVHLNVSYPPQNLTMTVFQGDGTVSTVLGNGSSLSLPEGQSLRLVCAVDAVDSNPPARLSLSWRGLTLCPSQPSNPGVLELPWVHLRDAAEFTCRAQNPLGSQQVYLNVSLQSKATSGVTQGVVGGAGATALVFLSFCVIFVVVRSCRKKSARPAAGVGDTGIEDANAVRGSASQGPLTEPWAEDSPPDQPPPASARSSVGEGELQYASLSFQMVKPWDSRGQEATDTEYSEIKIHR

Trypanosoma cruzi = test: Trypanosoma cruzi phosphomannomutase and mannose-1-phosphate guanylyltransferase assay; type: functional; conditions: 10 µM
[5] = target: T2, Arginase-2, mitochondrial (Homo sapiens) (UniProt P78540); test: in vitro enzyme assay to detect the production of urea directly proportional to the activity of Arginase II; type: functional; conditions: 33.3 µM; also: in the data most compounds retested in dose-response had high values
T2 sequence (whole entry): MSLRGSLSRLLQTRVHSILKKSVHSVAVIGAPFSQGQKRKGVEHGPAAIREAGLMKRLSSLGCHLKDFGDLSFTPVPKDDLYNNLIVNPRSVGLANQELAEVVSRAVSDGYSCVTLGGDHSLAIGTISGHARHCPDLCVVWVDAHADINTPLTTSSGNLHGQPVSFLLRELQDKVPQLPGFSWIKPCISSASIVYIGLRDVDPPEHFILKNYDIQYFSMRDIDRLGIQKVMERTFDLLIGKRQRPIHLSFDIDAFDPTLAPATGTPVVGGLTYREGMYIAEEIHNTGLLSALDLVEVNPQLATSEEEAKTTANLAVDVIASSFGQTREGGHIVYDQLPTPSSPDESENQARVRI

[6] = target: T3, Proteasome subunit beta (Trypanosoma cruzi) (UniProt O96673); test: Trypanosoma cruzi proteasome chymotrypsin-like activity (TcProtChymo) assay.; also: in the data most compounds retested in dose-response had high values; type: functional; conditions: 9.37 µM
T3 sequence (whole entry): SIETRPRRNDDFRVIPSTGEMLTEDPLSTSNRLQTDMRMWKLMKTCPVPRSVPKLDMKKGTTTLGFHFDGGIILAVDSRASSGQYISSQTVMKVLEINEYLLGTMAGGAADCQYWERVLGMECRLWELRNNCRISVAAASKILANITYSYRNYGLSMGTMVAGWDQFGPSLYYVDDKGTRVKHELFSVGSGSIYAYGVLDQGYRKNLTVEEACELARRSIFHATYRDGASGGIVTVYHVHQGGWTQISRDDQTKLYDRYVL

Homo sapiens = species on record: Homo sapiens; test: To identify inhibition of the IFN signalling (Jak-Stat) pathway via expression of an eGFP reporter gene under the control of an IFN-stimulated response element (ISRE) containing MxA promoter.; type: functional; conditions: 30 µM
[7] = target: T4, Tyrosyl-tRNA synthetase, putative (Trypanosoma cruzi (strain CL Brener)) (UniProt Q4DSP6); test: Trypanosoma cruzi tyrosyl tRNA synthetase (TcYRS) _High Tyrosine SOP; type: functional; conditions: 30 µM; also: in the data most compounds retested in dose-response had high values
T4 sequence (whole entry): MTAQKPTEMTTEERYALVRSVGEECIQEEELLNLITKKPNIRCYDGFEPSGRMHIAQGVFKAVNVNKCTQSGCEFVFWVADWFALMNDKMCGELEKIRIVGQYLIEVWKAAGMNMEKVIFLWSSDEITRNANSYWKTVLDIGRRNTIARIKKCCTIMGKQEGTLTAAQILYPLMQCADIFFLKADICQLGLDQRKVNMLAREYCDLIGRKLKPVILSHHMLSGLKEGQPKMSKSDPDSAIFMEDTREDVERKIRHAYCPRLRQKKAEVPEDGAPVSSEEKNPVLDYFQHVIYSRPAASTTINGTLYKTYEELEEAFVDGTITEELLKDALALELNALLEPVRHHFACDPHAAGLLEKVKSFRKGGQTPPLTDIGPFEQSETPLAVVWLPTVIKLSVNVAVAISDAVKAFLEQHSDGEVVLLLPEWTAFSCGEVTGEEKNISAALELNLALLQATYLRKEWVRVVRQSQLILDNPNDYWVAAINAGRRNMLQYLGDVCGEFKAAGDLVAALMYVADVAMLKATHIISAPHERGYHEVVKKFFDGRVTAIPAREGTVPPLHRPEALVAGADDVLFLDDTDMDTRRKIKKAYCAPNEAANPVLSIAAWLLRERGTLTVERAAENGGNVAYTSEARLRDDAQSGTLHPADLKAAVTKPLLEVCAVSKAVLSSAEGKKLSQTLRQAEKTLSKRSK

[8] = target: T4, Tyrosyl-tRNA synthetase, putative (Trypanosoma cruzi (strain CL Brener)); test: Trypanosoma cruzi tyrosyl tRNA synthetase (TcYRS) SOP; type: functional; conditions: 30 µM
[9] = target: Chromo domain-containing protein 1 (Saccharomyces cerevisiae (strain ATCC 204508 / S288c) (Baker's yeast)) (UniProt P32657); test: ScCHD-1 Enzyme Inhibition Assay; type: functional; conditions: 30 µM; also: in the data most compounds retested in dose-response had high values
Chain of Chromo domain-containing protein 1 (Saccharomyces cerevisiae (strain ATCC 204508 / S288c) (Baker's yeast)) (P32657 whole entry, the tested form may be a part): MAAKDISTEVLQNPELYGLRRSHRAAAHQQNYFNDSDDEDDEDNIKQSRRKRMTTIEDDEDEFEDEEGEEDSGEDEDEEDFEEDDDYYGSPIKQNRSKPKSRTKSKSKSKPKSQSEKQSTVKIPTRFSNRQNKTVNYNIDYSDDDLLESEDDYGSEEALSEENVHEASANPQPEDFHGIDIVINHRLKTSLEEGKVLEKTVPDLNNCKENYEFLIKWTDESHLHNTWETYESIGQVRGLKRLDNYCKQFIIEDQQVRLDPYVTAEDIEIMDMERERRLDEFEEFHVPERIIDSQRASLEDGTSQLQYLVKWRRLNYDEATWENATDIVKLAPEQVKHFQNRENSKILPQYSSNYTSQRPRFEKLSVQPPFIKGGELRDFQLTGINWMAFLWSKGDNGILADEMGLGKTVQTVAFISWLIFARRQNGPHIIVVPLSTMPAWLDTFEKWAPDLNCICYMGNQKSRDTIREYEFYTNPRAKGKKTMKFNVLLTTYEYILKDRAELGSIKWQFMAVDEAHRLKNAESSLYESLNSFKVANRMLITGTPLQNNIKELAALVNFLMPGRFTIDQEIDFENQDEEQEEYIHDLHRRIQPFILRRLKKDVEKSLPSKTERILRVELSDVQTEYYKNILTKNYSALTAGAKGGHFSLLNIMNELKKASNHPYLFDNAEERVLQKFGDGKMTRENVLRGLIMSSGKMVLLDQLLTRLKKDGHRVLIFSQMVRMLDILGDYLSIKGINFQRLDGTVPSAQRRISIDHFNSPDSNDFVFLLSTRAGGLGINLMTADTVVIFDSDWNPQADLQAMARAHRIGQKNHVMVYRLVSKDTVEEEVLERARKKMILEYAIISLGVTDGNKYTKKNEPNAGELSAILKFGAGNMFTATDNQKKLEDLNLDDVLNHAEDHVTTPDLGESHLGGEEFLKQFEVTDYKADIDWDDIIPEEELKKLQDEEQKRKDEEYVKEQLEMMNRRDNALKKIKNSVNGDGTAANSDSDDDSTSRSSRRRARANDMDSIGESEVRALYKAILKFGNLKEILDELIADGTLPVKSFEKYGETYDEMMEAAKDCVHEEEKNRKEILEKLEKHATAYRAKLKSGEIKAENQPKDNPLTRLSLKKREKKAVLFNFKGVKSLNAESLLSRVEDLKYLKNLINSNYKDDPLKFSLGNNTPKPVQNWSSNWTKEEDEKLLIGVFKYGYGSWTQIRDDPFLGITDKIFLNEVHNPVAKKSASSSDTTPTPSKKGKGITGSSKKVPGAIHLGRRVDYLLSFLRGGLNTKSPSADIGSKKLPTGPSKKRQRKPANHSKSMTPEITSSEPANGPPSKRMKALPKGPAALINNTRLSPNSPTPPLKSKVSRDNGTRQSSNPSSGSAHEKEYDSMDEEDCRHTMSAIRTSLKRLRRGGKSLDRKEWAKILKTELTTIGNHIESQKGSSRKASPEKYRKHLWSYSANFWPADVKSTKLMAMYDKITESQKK

Chain of Protein translocase subunit SecA (Escherichia coli (strain K12)) (P10408 whole entry): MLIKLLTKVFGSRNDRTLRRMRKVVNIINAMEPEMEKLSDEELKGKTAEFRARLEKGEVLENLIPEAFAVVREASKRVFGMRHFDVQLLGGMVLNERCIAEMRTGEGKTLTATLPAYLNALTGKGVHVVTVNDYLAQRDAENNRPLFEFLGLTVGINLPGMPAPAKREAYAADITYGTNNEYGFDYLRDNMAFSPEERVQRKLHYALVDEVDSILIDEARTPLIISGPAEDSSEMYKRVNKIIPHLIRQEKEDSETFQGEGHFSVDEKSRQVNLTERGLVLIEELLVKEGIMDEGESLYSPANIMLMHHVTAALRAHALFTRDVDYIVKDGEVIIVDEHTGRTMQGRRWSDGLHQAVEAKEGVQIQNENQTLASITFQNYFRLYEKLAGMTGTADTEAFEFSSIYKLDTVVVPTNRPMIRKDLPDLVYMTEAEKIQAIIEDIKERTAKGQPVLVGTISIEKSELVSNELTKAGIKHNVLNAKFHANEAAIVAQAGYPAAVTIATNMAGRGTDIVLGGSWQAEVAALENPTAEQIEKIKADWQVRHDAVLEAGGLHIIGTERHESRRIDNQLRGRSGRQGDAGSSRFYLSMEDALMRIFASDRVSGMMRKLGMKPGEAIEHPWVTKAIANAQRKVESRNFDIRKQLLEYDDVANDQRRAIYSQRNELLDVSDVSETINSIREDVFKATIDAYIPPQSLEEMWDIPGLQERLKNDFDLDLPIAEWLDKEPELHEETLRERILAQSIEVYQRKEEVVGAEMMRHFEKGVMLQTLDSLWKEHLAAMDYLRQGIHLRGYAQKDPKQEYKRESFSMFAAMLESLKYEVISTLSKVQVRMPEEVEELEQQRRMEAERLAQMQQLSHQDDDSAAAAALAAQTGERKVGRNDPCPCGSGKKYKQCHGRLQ

| Structure (SMILES) | Percent Effect [1] [%] | Percent Effect [2] [%] | Percent Effect [3] [%] | Percent Effect [4] [%] | Percent Effect (Trypanosoma cruzi) [%] | Percent Effect [5] [%] | Percent Effect [6] [%] | Percent Effect (Homo sapiens) [%] | Percent Effect [7] [%] | Percent Effect [8] [%] | Percent Effect [9] [%] |
| --- | --- | --- | --- | --- | --- | --- | --- | --- | --- | --- | --- |
| CNC(=O)NC(=O)CN1CCC(c2cccc(F)c2)C1 (stereo unspecified) | -1.99 | 0 | 5.35 | -0.914 | -2.82 | 2.3 | -2.51 | 11.3 | 2.45 | 4.88 | 4.66 |
| Cc1cc(C)c(CNC(=O)NCC2CCCN2C)c(=O)[nH]1 (stereo unspecified) | -7.62 | 2.63 | -1.76 | 2.1 | -4.89 | -2.68 | 4.84 | 25.4 | -4.41 | -2.44 | -2.8 |
| CCN(CC1CCOC1)C(=O)c1ccccc1N1CCOCC1 (stereo unspecified) | -3.71 | 23.7 | -4.13 | -10.1 | -3.08 | 1.8 | 4.82 | 12.3 | 5.42 | 11.1 | -5.45 |
| CC(C)c1nc(C2CCCN(C(=O)Cc3cccnc3)C2)no1 (stereo unspecified) | -0.76 | 16.2 | -13.3 | -2.67 | -10.3 | -1.6 | 2.16 | 25.4 | 5.42 | 6.17 | -2.89 |
| CCC1CN(Cc2ccccc2)CCN1Cc1nnc(C2CCC2)o1 (stereo unspecified) | -1.22 | 2.74 | -2.21 | 8.69 | 6.07 | 5.91 | 1.95 | -3.45 | 1.07 | 5 | -0.293 |
| O=C(c1cnco1)N1CCCC(Cc2cccc3ncccc23)C1 (stereo unspecified) | -1.91 | -4.05 | 15.2 | -0.964 | 7.51 | 0.696 | 8.42 | 17.8 | 1.07 | 9.09 | -18.8 |
| Cc1ccccc1Oc1ncccc1CNS(C)(=O)=O | -5.18 | 15.6 | -0.858 | 12.6 | 8.16 | -8.28 | 1.33 | 0.0503 | 5.38 | 11.1 | -7.62 |
| CSc1ccsc1C(=O)N1CCN(CC(C)(C)O)CC1 | -4.54 | 8.86 | 0.454 | 1.08 | 1.13 | -4.95 | 4.29 | 3.01 | 4.17 | -25.3 | -14.7 |
| COc1ccc2c(c1)CC(NC(=O)NCc1cccs1)CO2 (stereo unspecified) | 2.24 | 7.79 | 5.45 | -2.89 | -5.62 | -112 | 5.4 | 5.91 | 2.12 | 8.97 | -2.81 |
| COc1nc2c(cc1C(=O)N1C[C@H](N)C[C@H]1C(=O)NC(C)C)CCC2 | -3.3 | 18.1 | -10.6 | 9.06 | 6.51 | 8.83 | 16.3 | 9.52 | 6.32 | 15.4 | -4.1 |
| COc1ccc(C(=O)NS(=O)(=O)c2cncc(Br)c2)cc1OC | -6.13 | -5.41 | -4.05 | 9.13 | -2.51 | 0 | 2.07 | 24.4 | 2.65 | 0 | -1.34 |
